Test results taken from PubChem BioAssay.
A number with no mark means an inactive call. Some of the results follow. Calls of active or inactive are those of the source.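 The calls were made as follows, unless noted: active = inhibition above the primary screen's cutoff, its mean inhibition plus 3 SD (cut at about 35% in these data); inactive = the rest.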

Legend:
[1] = biological target: Protein phosphatase methylesterase 1 (Homo sapiens) (UniProt Q9Y570); test: human PME-1 methylesterase inhibition confirmation – biochemical, fluorescence polarization, FP-Rh probe, triplicate (AID 2171;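 active = inhibition above the hit cutoff set in the earlier primary screen, cut at about 27% in these data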;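 also: 0% = enzyme with DMSO and 100% = wells lacking PME-1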); conditions: recombinant PME-1, FP-Rh probe fluorescence polarization; at 5.9 µM; hits give high values
[2] = StAR promoter reporter inhibitors, counter-screen for LRH-1 inverse agonist project, cell-based, luminescence, high throughput (AID 651611; in the data active = inhibition above about 28%); conditions: StAR promoter luciferase reporter counterscreen, at 3.6 µM, hits give high values
[3] = biological target: Nuclear receptor subfamily 5 group A member 2 (Homo sapiens) (UniProt O00482); test: NR5A2 activity suppression in reporter cells – cell-based, luminescence, confirmation (AID 651613; in the data active = inhibition above about 42%;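 also: HEK293T cells co-transfected with LRH-1 and StAR promoter luciferase reporter; 0% = vehicle wells and 100% = parental cells lacking receptor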); conditions: cell-based LRH-1 luciferase reporter, inverse agonism; at 3.6 µM; hits give high values
[4] = biological target: Steroidogenic factor 1 (Homo sapiens) (UniProt Q13285); test: inverse agonism at SF1 nuclear receptor – cell-based, luminescence, high throughput, counter-screen for LRH-1 inverse agonist project (AID 651614; in the data active = inhibition above about 44%;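 also: cells cotransfected with StAR promoter reporter and SF1 expression vector; 0% = vehicle on cells with receptor and 100% = vehicle on cells lacking receptor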); conditions: cell-based SF1 luciferase reporter, at 3.6 µM, hits give high values
[5] = compounds suppressing VP16-driven luciferase signal – cell-based, luminescence, high throughput, counter-screen for LRH-1 inverse agonist project (AID 651615; in the data active = inhibition above about 33%); conditions: Gal4-VP16 luciferase reporter cells, at 3.6 µM, hits give high values
[6] = biological target: Glutathione S-transferase omega-1 (Homo sapiens) (UniProt P78417); test: recombinant GSTO1 blockers, retest – biochemical, fluorescence polarization, triplicate, counter-screen for RBBP9 inhibitor project, confirmation (AID 2176); conditions: recombinant GSTO1, probe fluorescence polarization; at 5.96 µM; hits give high values;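 also: loss of polarization as inhibitors block binding of rhodamine sulfonate ester activity probe; 0% = GSTO1 with DMSO and 100% = wells lacking GSTO1 enzyme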
[7] = biological target: Platelet-activating factor acetylhydrolase IB subunit alpha1 (Homo sapiens) (UniProt Q15102); test: inhibition of PAF acetylhydrolase 1B subunit 3 – biochemical, fluorescence polarization, human, confirmation (AID 493032;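 active = average inhibition over triplicate runs above the hit cutoff set in the earlier primary screen, cut at about 25% in these data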;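 also: 0% = enzyme with DMSO and 100% = wells lacking PAFAH1B3 protein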); conditions: recombinant PAFAH1B3, FP-Rh activity-based probe, at 3.39 µM, hits give high values
[8] = biological target: Protein-arginine deiminase type-4 (Homo sapiens) (UniProt Q9UM07); test: protein arginine deiminase 4 blockade, retest – biochemical, fluorescence polarization, confirmation (AID 488796;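 active = mean inhibition across replicates above the hit cutoff set by the earlier primary screen, cut at about 15% in these data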;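 also: inhibitors block active-site labeling by the probe so polarization falls; 0% = PAD4 with probe and DMSO and 100% = probe without PAD4 enzyme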); conditions: recombinant PAD4, RCA probe fluorescence polarization; at 6.36 µM; hits give high values
[9] = biological target: Insulin-degrading enzyme (Homo sapiens) (UniProt P14735); test: cellular IDE Abeta-cleavage inhibition – fluorescence polarization, HEK cells, FAbetaB substrate, confirmation (AID 435028;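 active = mean inhibition across triplicate wells above the cutoff set by the earlier primary insulin-degrading enzyme screen, cut at about 16% in these data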;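 also: 0% = DMSO wells and 100% = 60 µM reference IDE inhibitor Ii1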); conditions: at 5.59 µM, hits give high values
[10] = HEK cell viability loss – luminescence, cytotoxicity control for IDE inhibitor project (AID 449730; in the data active = inhibition above about 22%;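 also: 0% = vehicle wells and 100% = reference cytotoxic drug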); conditions: HEK293 cytotoxicity, ATP luminescence; at 5.59 µM; hits give high values
[11] = biological target: (Lyso)-N-acylphosphatidylethanolamine lipase (Mus musculus) (UniProt Q8VD66); test: mouse ABHD4 hydrolase blockers, triplicate – biochemical, fluorescence polarization, confirmation (AID 720658;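 active = mean inhibition across replicates above the hit cutoff set in the primary screen, cut at about 30% in these data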;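 also: 0% = wild-type ABHD4 with DMSO and 100% = catalytically dead S159A mutant with DMSO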); conditions: purified mABHD4, FP-Rh probe fluorescence polarization; at 8.92 µM; hits give high values
[12] = tested on: transactivating tegument protein VP16 (Human herpesvirus 1); test: compounds suppressing VP16-driven luciferase signal – cell-based, luminescence, single concentration, counter-screen for SRC2 inhibitor project (AID 652007; in the data active = inhibition above about 36%); conditions: cell-based VP16 transactivation luciferase reporter, at 8.9 µM, hits give high values
[13] = biological target: Nuclear receptor coactivator 2 (Homo sapiens) (UniProt Q15596); test: inhibition of GAL4-SRC2 driven luciferase expression – cell-based, luminescence, HEK293, triplicate, confirmation (AID 652008;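 active = mean inhibition above 46.5%, the solvent-only control mean plus 3 SD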;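 also: 0% = DMSO-treated cells and 100% = Gossypol at 36 µM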); conditions: HEK293 GAL4-SRC2 luciferase reporter, at 8.9 µM, hits give high values
[14] = biological target: Platelet-activating factor acetylhydrolase (Homo sapiens) (UniProt Q13093); test: inhibition of plasma PAF acetylhydrolase – biochemical, fluorescence polarization, human, confirmation (AID 463230;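 active = mean inhibition of the triplicate above the hit cutoff set for the earlier primary screen, cut at about 25% in these data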;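 also: 0% = enzyme with DMSO and 100% = wells lacking pPAFAH enzyme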); conditions: recombinant pPAFAH, FP-Rh probe fluorescence polarization; at 3.39 µM; hits give high values
[15] = reduced OD of T4-infected AddAB+ E. coli – absorbance, E. coli V3065, T4 phage, triplicate, AddAB inhibitor project, confirmation (AID 488942;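 active = mean inhibition above a set limit taken from the earlier primary screen, cut at about 13% in these data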;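 also: higher means less bacterial growth since AddAB block lets phage replicate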); conditions: E. coli V3065 expressing H. pylori AddAB, at 11.9 µM, hits give high values, T4 phage with gene 2 nonsense mutations
[16] = reduced OD of phage-infected RecBCD+ V66 E. coli – absorbance, mutant T4 phage, counter-screen for AddAB inhibitor project (AID 488955;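 active = mean inhibition above the mean of solvent-only control wells plus 3 SD, cut at about 4% in these data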;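 also: optical density read after an 18 h incubation at 37 °C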); conditions: OD growth, at 11.9 µM, hits give high values
[17] = bacterial growth inhibitors – absorbance, counter-screen for AddAB inhibitor project, confirmation (AID 488956; in the data active = inhibition above about 25%); conditions: bacterial viability, absorbance (AddAB counterscreen); at 11.9 µM; hits give high values

Sequence of Glutathione S-transferase omega-1 (Homo sapiens) (P78417 whole entry, looked up): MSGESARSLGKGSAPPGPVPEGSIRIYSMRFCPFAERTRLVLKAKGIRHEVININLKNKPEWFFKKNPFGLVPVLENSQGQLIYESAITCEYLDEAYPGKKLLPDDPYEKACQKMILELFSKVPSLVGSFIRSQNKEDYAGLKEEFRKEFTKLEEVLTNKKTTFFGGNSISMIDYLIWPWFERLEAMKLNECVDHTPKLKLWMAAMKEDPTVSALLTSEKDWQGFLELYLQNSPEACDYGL
Sequence of Steroidogenic factor 1 (Homo sapiens) (Q13285 whole entry, looked up, the tested form may be a part): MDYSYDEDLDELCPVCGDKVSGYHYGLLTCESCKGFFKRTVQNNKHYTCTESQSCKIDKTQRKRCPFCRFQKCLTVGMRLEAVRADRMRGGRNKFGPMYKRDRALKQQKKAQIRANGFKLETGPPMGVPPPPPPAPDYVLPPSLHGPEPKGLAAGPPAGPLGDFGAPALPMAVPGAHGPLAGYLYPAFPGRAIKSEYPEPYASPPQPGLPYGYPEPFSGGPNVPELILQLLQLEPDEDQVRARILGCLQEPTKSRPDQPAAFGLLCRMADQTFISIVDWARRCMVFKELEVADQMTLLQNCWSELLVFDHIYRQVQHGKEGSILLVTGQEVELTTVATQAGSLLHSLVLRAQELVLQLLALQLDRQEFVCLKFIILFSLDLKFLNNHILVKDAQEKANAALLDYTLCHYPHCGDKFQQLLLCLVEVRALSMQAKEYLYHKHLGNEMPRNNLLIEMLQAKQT
Sequence of Protein-arginine deiminase type-4 (Homo sapiens) (Q9UM07 whole entry, looked up): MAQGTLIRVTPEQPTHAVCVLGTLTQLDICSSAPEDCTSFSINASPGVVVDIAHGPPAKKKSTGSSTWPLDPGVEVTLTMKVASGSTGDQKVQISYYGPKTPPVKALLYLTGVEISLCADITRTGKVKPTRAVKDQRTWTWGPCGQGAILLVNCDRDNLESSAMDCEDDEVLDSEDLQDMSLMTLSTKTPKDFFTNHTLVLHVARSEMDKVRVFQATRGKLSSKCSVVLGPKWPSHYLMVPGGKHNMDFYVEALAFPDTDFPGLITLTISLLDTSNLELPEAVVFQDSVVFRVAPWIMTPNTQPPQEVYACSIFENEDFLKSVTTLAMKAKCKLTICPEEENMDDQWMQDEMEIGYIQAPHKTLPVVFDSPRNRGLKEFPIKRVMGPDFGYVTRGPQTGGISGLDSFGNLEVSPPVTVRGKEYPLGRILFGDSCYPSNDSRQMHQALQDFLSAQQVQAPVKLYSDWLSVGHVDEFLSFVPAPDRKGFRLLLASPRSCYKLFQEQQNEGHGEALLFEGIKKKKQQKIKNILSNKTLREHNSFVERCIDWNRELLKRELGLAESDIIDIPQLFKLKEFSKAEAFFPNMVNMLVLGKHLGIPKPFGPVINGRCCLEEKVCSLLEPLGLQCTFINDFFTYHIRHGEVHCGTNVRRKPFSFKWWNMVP
Sequence of Insulin-degrading enzyme (Homo sapiens) (P14735 whole entry, looked up): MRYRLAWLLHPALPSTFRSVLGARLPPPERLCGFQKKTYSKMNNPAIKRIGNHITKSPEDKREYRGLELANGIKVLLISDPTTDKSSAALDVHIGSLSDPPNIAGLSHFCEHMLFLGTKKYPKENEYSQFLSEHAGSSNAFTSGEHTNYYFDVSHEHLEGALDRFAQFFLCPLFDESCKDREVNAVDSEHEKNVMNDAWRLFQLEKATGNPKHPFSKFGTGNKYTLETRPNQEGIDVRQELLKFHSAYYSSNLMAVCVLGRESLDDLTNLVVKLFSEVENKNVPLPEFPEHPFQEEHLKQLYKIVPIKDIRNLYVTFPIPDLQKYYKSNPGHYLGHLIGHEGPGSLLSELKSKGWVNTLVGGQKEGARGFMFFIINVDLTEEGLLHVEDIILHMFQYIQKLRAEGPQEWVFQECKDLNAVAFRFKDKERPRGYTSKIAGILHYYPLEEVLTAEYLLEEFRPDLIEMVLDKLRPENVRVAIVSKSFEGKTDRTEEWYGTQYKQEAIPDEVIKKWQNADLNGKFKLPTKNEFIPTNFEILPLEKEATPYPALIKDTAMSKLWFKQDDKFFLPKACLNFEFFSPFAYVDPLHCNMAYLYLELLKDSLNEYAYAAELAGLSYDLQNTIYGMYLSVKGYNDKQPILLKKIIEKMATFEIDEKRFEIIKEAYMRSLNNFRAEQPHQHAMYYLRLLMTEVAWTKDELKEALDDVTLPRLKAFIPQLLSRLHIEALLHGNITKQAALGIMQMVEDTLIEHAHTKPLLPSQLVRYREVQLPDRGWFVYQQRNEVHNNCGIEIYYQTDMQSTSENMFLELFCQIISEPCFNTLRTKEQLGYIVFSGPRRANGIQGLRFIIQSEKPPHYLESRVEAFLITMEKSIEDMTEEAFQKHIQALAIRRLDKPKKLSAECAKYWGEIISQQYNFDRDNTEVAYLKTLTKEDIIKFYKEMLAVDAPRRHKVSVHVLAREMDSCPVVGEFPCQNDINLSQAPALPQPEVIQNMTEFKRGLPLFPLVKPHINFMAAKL
Sequence of Nuclear receptor subfamily 5 group A member 2 (Homo sapiens) (O00482 whole entry, looked up): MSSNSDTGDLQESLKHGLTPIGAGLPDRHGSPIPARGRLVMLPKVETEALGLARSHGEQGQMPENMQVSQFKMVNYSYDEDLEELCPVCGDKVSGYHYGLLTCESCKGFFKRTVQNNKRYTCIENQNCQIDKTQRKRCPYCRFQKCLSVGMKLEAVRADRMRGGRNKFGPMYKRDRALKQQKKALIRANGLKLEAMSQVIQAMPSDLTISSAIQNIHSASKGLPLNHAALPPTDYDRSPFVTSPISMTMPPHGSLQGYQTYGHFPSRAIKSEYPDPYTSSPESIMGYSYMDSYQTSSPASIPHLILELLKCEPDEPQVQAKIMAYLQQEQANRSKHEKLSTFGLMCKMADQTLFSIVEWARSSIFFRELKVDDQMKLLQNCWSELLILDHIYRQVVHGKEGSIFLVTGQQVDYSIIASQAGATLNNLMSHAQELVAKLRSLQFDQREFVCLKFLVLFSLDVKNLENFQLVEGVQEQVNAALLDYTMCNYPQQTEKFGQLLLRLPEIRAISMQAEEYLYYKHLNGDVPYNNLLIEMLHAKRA
Sequence of Protein phosphatase methylesterase 1 (Homo sapiens) (Q9Y570 whole entry, looked up): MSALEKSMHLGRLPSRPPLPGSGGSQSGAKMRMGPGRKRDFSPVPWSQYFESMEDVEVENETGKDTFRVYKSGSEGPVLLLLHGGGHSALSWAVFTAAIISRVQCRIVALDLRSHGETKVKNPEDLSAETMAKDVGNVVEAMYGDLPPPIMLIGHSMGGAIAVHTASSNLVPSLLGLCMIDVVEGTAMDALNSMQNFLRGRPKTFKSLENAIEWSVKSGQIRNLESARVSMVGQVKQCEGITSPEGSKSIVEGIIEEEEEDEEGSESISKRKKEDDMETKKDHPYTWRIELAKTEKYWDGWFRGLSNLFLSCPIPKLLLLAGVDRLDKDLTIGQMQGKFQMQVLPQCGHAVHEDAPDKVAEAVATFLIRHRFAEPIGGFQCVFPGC
Sequence of Platelet-activating factor acetylhydrolase IB subunit alpha1 (Homo sapiens) (Q15102 whole entry, looked up): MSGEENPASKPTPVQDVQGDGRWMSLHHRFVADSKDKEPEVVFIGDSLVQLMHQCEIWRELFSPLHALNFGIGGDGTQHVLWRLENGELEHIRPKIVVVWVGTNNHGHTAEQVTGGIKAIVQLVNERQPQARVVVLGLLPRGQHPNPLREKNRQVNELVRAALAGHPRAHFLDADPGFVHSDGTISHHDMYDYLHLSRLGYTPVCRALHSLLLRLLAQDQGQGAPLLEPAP
Sequence of (Lyso)-N-acylphosphatidylethanolamine lipase (Mus musculus) (Q8VD66 whole entry, looked up): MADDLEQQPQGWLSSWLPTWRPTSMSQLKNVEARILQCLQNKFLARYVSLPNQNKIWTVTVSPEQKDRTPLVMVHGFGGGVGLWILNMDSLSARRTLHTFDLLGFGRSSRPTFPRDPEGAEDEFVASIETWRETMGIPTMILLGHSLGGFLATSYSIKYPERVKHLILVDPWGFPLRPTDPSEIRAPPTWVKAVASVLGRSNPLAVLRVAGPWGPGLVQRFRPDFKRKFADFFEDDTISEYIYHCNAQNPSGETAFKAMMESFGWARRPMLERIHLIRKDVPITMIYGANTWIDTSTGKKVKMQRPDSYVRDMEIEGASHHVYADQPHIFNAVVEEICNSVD
Sequence of Platelet-activating factor acetylhydrolase (Homo sapiens) (Q13093 whole entry, looked up): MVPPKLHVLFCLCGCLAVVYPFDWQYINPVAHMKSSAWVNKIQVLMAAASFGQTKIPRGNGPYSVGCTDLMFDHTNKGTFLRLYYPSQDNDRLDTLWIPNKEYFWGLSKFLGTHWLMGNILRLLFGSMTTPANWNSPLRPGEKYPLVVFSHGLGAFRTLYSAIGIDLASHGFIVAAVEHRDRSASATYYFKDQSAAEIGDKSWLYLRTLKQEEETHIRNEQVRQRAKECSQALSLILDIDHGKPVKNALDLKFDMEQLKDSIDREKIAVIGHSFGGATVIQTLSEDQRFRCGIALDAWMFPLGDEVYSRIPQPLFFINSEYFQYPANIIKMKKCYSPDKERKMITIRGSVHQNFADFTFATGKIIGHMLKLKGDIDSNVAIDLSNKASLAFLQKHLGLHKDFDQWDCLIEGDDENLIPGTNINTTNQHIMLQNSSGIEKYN

Which inhibition [1] does the source give for `Cc1cc(C)c(S(=O)(=O)/N=C2/C=C(Sc3ncn[nH]3)C(=O)c3ccccc32)cc1C` here?
Its inhibition is 17.7%.

And the inhibition [2]?
Its inhibition is 27.3%.

What about the inhibition [3] of the same compound?
The inhibition was 77.8% (active).

And the inhibition [4]?
Its inhibition is 72.5% (active).

What about the inhibition [5] of the same compound?
Its inhibition is 39.7% (active).

For `COc1cccc(/C=N/NC(=O)c2[nH]c(C)c(C(=O)N/N=C/c3cccc(OC)c3O)c2C)c1O`, which inhibition [1] is on record?
The inhibition was -31.6%.

And the inhibition [2]?
Its inhibition is 42.2% (active).

And the inhibition [3]?
The inhibition was 24.8%.

What about the inhibition [4] of the same compound?
Its inhibition is 17.4%.

And the inhibition [5]?
The inhibition was 25.2%.

For `CCc1ccc(S(=O)(=O)/N=C2\C=C(Nc3ccc(O)cc3)C(=O)c3ccccc32)cc1`, which inhibition [1] is on record?
Its inhibition is 36.8% (active).

And the inhibition [2]?
The inhibition was 90.1% (active).

And the inhibition [3]?
The inhibition was 105% (active).

What about the inhibition [4] of the same compound?
Its inhibition is 96% (active).

And the inhibition [5]?
Its inhibition is 94.3% (active).

For `O=[N+]([O-])c1cccc(-c2nc(-c3cccs3)c(-c3cccs3)[nH]2)c1`, which inhibition [1] is on record?
Its inhibition is 13%.

And the inhibition [2]?
The inhibition was 19.7%.

And the inhibition [3]?
The inhibition was 55% (active).

What about the inhibition [4] of the same compound?
Its inhibition is 42.7% (active).

And the inhibition [5]?
Its inhibition is -12.5%.

For `O=C(Cc1cc(=O)[nH][nH]1)N/N=C/c1ccccc1[N+](=O)[O-]`, which inhibition [6] is on record?
The inhibition was 5.98%.

For `O=C1Nc2c(Br)cc(Br)cc2C1(O)N1CCOCC1` (stereo unspecified), which inhibition [6] is on record?
The inhibition was 25.2%.

What about the inhibition [7] of the same compound?
Its inhibition is 8.59%.

Which inhibition [6] does the source give for `O=C(O)c1cccc(NC(=S)N/N=C/c2c[nH]c3ccccc23)c1` here?
Its inhibition is 54.5% (active).

For `CCOc1c(Br)cc(/C=C2\C(=O)N(CCC#N)N=C2C)cc1OC`, which inhibition [6] is on record?
Its inhibition is 3.85%.

And the inhibition [8]?
The inhibition was -1.18%.

For `CC(C)(C)n1cnnc1Sc1ccc([N+](=O)[O-])cn1`, which inhibition [6] is on record?
Its inhibition is 28.1%.

With `CCN(C(=O)COC(=O)c1cc(NS(=O)(=O)c2ccc(Cl)c([N+](=O)[O-])c2)ccc1O)C1CCCCC1` as the compound, how does the inhibition [6] read?
Its inhibition is 32.6%.

For `CC(=O)N(C1=C(Cl)C(=O)c2ccccc2C1=O)c1ccc(C(=O)O)cc1`, which inhibition [6] is on record?
The inhibition was 77.8% (active).

And the inhibition [9]?
The inhibition was 164% (active).

What about the inhibition [10] of the same compound?
Its inhibition is 14.1%.

And the inhibition [7]?
Its inhibition is 25.6% (active).

For `O=C(c1cccnc1)N(c1cc2sc(=O)oc2c2ccccc12)S(=O)(=O)c1ccccc1`, which inhibition [6] is on record?
Its inhibition is 6.84%.

And the inhibition [9]?
Its inhibition is 3.36%.

What about the inhibition [10] of the same compound?
Its inhibition is 10.9%.

What about the inhibition [11] of the same compound?
Its inhibition is 17.6%.

With `O=S(=O)(O)Oc1c[nH]c2ccccc12` as the compound, how does the inhibition [6] read?
Its inhibition is 51.2% (active).

With `CC/C(=N/Nc1ccccc1)c1cnnc(SC)n1` as the compound, how does the inhibition [6] read?
The inhibition was 9.56%.

For `COc1ccc(C(C(=O)NC2CCCCC2)N(C(=O)CCl)c2ccccc2Cl)cc1` (stereo unspecified), which inhibition [6] is on record?
Its inhibition is 45% (active).

For `COc1ccc(-c2csc(Nc3ccc(O)cc3)n2)cc1`, which inhibition [6] is on record?
Its inhibition is 7.69%.

With `O=c1c(/C=N/O)coc2ccc(Cl)cc12` as the compound, how does the inhibition [6] read?
The inhibition was 4.5%.

Which inhibition [6] does the source give for `COc1ccc2c(c1)OC(O)(C(F)(F)C(F)F)CC2=O` (stereo unspecified) here?
Its inhibition is 5.88%.

Which inhibition [6] does the source give for `O=[N+]([O-])c1ccc(C=Nc2ccc(Cl)cc2Cl)s1` here?
Its inhibition is 11.6%.

For `CC(C)(C)OC(=O)c1c(N)n(CCCN2CCCC2=O)c2nc3ccccc3nc12`, which inhibition [6] is on record?
The inhibition was 57.9% (active).

Which inhibition [6] does the source give for `COC(=O)CCCC1=CC2=CC(=O)C(C)(OC(=O)c3cccs3)C(=O)C2=CN1CC1CC1` (stereo unspecified) here?
Its inhibition is 30.3%.

What about the inhibition [8] of the same compound?
Its inhibition is 1.6%.

Which inhibition [6] does the source give for `CCOC(=O)c1c(NC(=O)c2ccc(S(=O)(=O)N(C)CC3CCCO3)cc2)sc2c1CC(C)(C)NC2(C)C` (stereo unspecified) here?
The inhibition was 4.04%.

With `Cc1[nH][nH]c(=O)c1C(c1ccc(-c2ccc(Cl)cc2)o1)c1c(C)[nH][nH]c1=O` as the compound, how does the inhibition [6] read?
Its inhibition is 22.6%.

And the inhibition [8]?
The inhibition was 2.58%.

With `Oc1c(C=Nc2cccc3nsnc23)ccc2ccccc12` as the compound, how does the inhibition [6] read?
The inhibition was 69.9% (active).

What about the inhibition [8] of the same compound?
Its inhibition is -54.5%.

For `Cc1ccc(C(=O)N/N=C/c2sc(=O)n(Cc3cccc(C(=O)O)c3)c2Cl)cc1`, which inhibition [6] is on record?
Its inhibition is 48.3% (active).

For `O=C(OCC(=O)N1CCCC1=O)c1cc(S(=O)(=O)N2CCOCC2)ccc1Cl`, which inhibition [6] is on record?
The inhibition was 1.2%.

For `COC(=O)c1ccc(CSc2nncn2N)cc1`, which inhibition [6] is on record?
Its inhibition is 1.78%.

With `O=C(Cn1c(-c2ccccn2)nc2ccccc21)NCCN1CCOCC1` as the compound, how does the inhibition [6] read?
Its inhibition is 6.3%.

Which inhibition [6] does the source give for `CCCc1nc2ccccc2c(=O)n1/N=C/c1ccc(O)c(O)c1` here?
The inhibition was 3.52%.

With `CC1=CC(C)(C)Nc2ccc(OC(=O)CN3C(=O)C4CCCCC4C3=O)cc21` (stereo unspecified) as the compound, how does the inhibition [6] read?
The inhibition was 1.06%.

And the inhibition [9]?
Its inhibition is 29.8% (active).

What about the inhibition [10] of the same compound?
Its inhibition is 75% (active).

And the inhibition [12]?
The inhibition was -22.9%.

What about the inhibition [13] of the same compound?
Its inhibition is 27.4%.

With `O=c1cc(CCl)nc2scc(-c3ccccc3)n12` as the compound, how does the inhibition [6] read?
Its inhibition is 96.3% (active).

For `COCCN1C=C2C(=O)C(C)(OC(=O)C3CCCC3)C(=O)C=C2C=C1c1ccsc1` (stereo unspecified), which inhibition [6] is on record?
Its inhibition is 7.54%.

What about the inhibition [8] of the same compound?
The inhibition was -1.24%.

For `C[n+]1ccccc1C1CCCC/C1=N\Nc1ccc([N+](=O)[O-])cc1[N+](=O)[O-]` (stereo unspecified), which inhibition [6] is on record?
The inhibition was 6.21%.

With `O=C(CCl)Nc1cccc(CP(=O)(c2ccccc2)c2ccccc2)c1` as the compound, how does the inhibition [6] read?
Its inhibition is 90.4% (active).

For `C=CCNC(=O)c1ccccc1SCc1c(C)noc1C`, which inhibition [6] is on record?
The inhibition was 3.92%.

What does the source list for `NNC(=O)c1oc2nc(-c3ccccc3)cc(-c3ccco3)c2c1N`?
inhibition [6]: 3.35%; inhibition [14]: 18.2%

For `CC1C(=O)Nc2ccccc2N1C(=O)c1ccc(F)cc1F` (stereo unspecified), which inhibition [6] is on record?
Its inhibition is 5.92%.

With `COc1ccc(S(=O)(=O)N2CCOCC2)cc1NC(=O)CSc1ncnc2ccccc12` as the compound, how does the inhibition [6] read?
The inhibition was 15.2%.

What about the inhibition [8] of the same compound?
Its inhibition is 0.87%.

Which results are given for `O=C(c1[nH]ncc1-c1ccc(Cl)cc1)C1CO1` (stereo unspecified)?
inhibition [6]: 79.6% (active); inhibition [15]: 57.3% (active); inhibition [16]: 7.58% (active); inhibition [17]: 34.3% (active)
